Laboratory results reported in PubChem BioAssay (NCATS).
Results filed as inconclusive are left out. The source made the active and inactive calls. Unless noted, calls come from the whole dose curve; as a rule, active = well fitted curve in the direction sought with a large enough effect; inconclusive = small, poorly fitted or top-dose-only effect, or another doubt; inactive = no such curve, though single readings can be large; an effect the other way counts as inactive or inconclusive.

How the values were obtained:
[1] = NS1 protein of Zika virus - qHTS assay to identify small molecule inhibitors in human HEK 293 cells (AID 1347053); settings: HEK293 ZIKV MR766 infection, NS1 TR-FRET, 24 h; series mostly up to 46.1 µM;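 note: plate controls were infected untreated cells for no effect and uninfected cells for full effect; nearly all actives have a fitted effect of over 55% in size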
Procedure, shortened: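 HEK 293 cells pretreated with compound for 1 h, then infected with ZIKV MR766 (MOI 0.5) for 24 h at 37 C. NS1 detected by TR-FRET with two anti-NS1 antibodies; normalized to uninfected (0%) and infected (100%) wells.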

[2] = molecular target: T1, Tyrosine-protein phosphatase non-receptor type substrate 1 (Homo sapiens) + Leukocyte surface antigen CD47 (Homo sapiens) (UniProt P78324+Q08722); test: CD47-SIRPalpha protein protein interaction - LANCE assay qHTS validation (AID 1347057; active = well fitted curve in the direction sought with a large enough effect in the signal ratio, with a control signal flat, not every such curve was filed as active; the % refers to the signal ratio; note: 0% is about no effect); settings: Recombinant CD47-His / biotin-SIRPalpha, TR-FRET ratio; series mostly up to 38.3 µM
Procedure, shortened: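 First, His-tagged CD47 and Eu-labelled anti-His antibody met the compound for 30 min; next, site-specifically biotinylated SIRPalpha was added for 30 min; finally streptavidin-APC was added before reading the TR-FRET ratio.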

[3] = molecular target: T1, Tyrosine-protein phosphatase non-receptor type substrate 1 (Homo sapiens) + Leukocyte surface antigen CD47 (Homo sapiens); test: CD47-SIRPalpha protein protein interaction - HTRF assay qHTS validation (AID 1347058; active = well fitted curve in the direction sought with a large enough effect in the signal ratio, not every such curve was filed as active; the % refers to the signal ratio;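 note: recombinant soluble extracellular CD47 with His tag and biotinylated SIRPalpha domains; 0% is about no effect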); settings: TR-FRET HTRF CD47-His / biotin-SIRPalpha binding, ratio 665/615; series mostly up to 38.3 µM
Procedure, shortened: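 TR-FRET read (Ch1/Ch2 ratio) of soluble extracellular CD47 and Avi-biotinylated SIRPalpha domains in PBS pH 7.4 with 0.05% IGEPAL; 7-point compound titration. Sequential 30 min room-temperature steps; non-biotinylated SIRPalpha as control inhibitor.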

[4] = molecular target: T1, Tyrosine-protein phosphatase non-receptor type substrate 1 (Homo sapiens) + Leukocyte surface antigen CD47 (Homo sapiens); test: CD47-SIRPalpha protein protein interaction - Alpha assay qHTS validation (AID 1347059); settings: AlphaScreen CD47-His/biotin-SIRPalpha binding, LOPAC; series mostly up to 38.3 µM;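 note: bead proximity luminescence from CD47 binding SIRPalpha after compound preincubation with SIRPalpha; % is set by controls: 0 for no effect and ±100 for the full control effect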
Procedure, shortened: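 Biotinylated Avi-tagged SIRPalpha (25 nM) preincubated 30 min with compound, then His-tagged CD47 (12.5 nM) added 30 min; AlphaScreen with Ni-NTA acceptor and streptavidin donor beads. PBS pH 7.4, 0.05% IGEPAL, room temperature; 7-point titrations.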

[5] = molecular target: Parathyroid hormone/parathyroid hormone-related peptide receptor (Homo sapiens) (UniProt Q03431); test: qHTS for PTHR1 Agonists: Optimization Screen against the NCGC LOPAC library (AID 1347079); settings: HEK293 GP2 PTHR1 GloSensor cAMP luminescence, 1 h; series mostly up to 57.1 µM;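 note: GloSensor cAMP luminescence in HEK-293 GP2 cells expressing human PTHR1 with IBMX; 0% is about no effect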
Procedure, shortened: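 Agonist readout: GloSensor cAMP luminescence, read after 15 min at room temperature. HEK-293-derived GP2 line carries PTHR1; compounds tested as a titration for 1 hr at 37C in presence of IBMX. M-PTH (1-15) served as control.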

[6] = molecular target: N-terminal Xaa-Pro-Lys N-methyltransferase 1 (Homo sapiens) (UniProt Q9BV86); test: qHTS Assay for Inhibitors of N-terminal methyltransferase 1 (NTMT1): LOPAC validation of the NTMT1 SAHH-coupled ThioGlo3 Assay (AID 1347143); settings: recombinant NTMT1, SAHH-coupled ThioGlo3 fluorescence; series mostly up to 114 µM;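 note: SAH from peptide methylation measured as thiol fluorescence via SAHH coupling and ThioGlo3; nearly all actives have a fitted effect of over 70% in size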; note: potency is the fitted concentration of half-maximal effect
Procedure, shortened: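 Recombinant human NTMT1 (125nM) was pre-incubated 1 min at room temperature with compounds over a concentration range, then a mix of 100uM SAM, 10uM SAHH and 15uM ThioGlo3 (concentrations in added reagent) was added. ThioGlo3 fluorescence (ex 340/em 450nm) after 30 min was normalized to the initial reading.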

[7] = tested on: Zika virus NS2B-NS3 protease (unlinked); test: Optimization of GU AMC qHTS for Zika virus inhibitors: Unlinked NS2B-NS3 protease assay (AID 1347151); settings: recombinant ZIKV NS2B-NS3 protease, fluorogenic AMC substrate; series mostly up to 52.5 µM; note: nearly all actives have a fitted effect of over 80% in size; note: potency is the fitted concentration of half-maximal effect
Procedure, shortened: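 Unlinked protease (25 nM final); buffer 10 mM Tris-HCl pH 8.0 + 0.01% Tween 20; AMC substrate; 15 min RT, dark; Δfluorescence normalized to no-inhibitor/no-enzyme controls; 4-parameter Hill fit.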

[8] = molecular target: Lysine-specific demethylase 5B (Homo sapiens) (UniProt Q9UGL1); test: Optimization screen for KDM5B Histone Demethylases FDH coupled qHTS against the LOPAC library (AID 1347166); settings: KDM5B demethylation, FDH-coupled NADH fluorescence (FDH is formaldehyde dehydrogenase); at 57.5 µM (top of the series); note: 0% is about no effect
Procedure, shortened: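 KDM5BDeltaAP (200nM final) preincubated 10 min with compound, then 12.5uM H3K4Me3, 25uM a-ketoglutarate, ascorbate, Fe(II), NAD+ and FDH added; 50mM HEPES pH 7.5, 0.01% Tween-20. NADH fluorescence (340/450 nm) change over 30 min, room temperature.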

[9] = tested on: Zika virus NS2B-NS3 protease; test: Primary screen GU AMC qHTS for Zika virus inhibitors (AID 1347154); settings: Zika NS2B-NS3 unlinked protease, AMC fluorogenic substrate; series mostly up to 54.1 µM;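 note: 0% = no-inhibitor control and -100% = no-enzyme control; nearly all actives have a fitted effect of over 70% in size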
Procedure, shortened: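 Unlinked Zika NS2B hydrophilic domain–NS3 protease complex at 25 nM in 10 mM Tris-HCl pH 8.0, 0.01% Tween 20, with an AMC peptide substrate. Fluorescence change (340/450 nm) over 15 min at room temperature, normalized to controls, fitted to 4-parameter Hill.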

Chain of N-terminal Xaa-Pro-Lys N-methyltransferase 1 (Homo sapiens) (Q9BV86 whole entry, looked up): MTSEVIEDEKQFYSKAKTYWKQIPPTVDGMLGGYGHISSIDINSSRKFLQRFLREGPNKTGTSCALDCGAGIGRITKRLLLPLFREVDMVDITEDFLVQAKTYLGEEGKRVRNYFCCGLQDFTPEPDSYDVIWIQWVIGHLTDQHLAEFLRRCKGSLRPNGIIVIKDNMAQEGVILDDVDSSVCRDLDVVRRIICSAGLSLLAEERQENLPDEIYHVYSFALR
T1 sequence (P78324 whole entry, looked up): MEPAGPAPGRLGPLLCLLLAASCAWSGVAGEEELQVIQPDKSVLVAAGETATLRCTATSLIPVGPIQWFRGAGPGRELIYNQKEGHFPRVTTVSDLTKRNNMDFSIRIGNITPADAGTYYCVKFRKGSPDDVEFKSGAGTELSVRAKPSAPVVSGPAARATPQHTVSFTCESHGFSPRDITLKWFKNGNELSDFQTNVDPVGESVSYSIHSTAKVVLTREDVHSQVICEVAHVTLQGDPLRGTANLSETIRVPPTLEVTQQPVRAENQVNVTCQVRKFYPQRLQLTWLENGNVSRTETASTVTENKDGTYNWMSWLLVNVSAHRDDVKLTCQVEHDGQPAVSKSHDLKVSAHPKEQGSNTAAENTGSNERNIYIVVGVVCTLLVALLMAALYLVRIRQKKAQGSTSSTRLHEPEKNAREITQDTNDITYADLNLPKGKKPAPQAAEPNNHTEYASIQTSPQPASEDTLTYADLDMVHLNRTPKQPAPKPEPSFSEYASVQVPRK
T1 sequence (Q08722 whole entry, looked up): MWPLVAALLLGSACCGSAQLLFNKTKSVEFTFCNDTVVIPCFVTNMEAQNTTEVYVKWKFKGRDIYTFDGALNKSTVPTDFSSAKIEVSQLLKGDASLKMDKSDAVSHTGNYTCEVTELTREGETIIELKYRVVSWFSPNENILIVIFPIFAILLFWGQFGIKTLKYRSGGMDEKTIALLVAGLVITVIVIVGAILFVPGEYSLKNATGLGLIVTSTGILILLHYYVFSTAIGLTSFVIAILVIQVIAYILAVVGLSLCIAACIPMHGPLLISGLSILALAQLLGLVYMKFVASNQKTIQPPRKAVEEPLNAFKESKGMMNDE
Chain of Parathyroid hormone/parathyroid hormone-related peptide receptor (Homo sapiens) (Q03431 whole entry, looked up): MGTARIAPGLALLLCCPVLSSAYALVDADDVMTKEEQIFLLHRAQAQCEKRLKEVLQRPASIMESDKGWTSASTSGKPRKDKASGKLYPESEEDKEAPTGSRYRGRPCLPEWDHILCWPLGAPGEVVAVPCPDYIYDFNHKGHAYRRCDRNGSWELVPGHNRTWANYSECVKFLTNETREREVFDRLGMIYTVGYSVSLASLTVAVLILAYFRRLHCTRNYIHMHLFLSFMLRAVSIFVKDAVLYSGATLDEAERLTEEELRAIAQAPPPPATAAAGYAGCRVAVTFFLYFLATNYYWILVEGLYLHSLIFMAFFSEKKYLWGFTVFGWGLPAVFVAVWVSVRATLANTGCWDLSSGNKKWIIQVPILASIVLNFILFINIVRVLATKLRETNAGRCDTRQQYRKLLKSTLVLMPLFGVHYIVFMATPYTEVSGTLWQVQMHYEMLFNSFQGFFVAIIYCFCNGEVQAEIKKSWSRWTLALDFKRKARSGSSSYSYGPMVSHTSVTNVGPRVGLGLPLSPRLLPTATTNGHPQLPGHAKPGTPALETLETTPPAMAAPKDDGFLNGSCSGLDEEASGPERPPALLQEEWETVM
Chain of Lysine-specific demethylase 5B (Homo sapiens) (Q9UGL1 whole entry, looked up): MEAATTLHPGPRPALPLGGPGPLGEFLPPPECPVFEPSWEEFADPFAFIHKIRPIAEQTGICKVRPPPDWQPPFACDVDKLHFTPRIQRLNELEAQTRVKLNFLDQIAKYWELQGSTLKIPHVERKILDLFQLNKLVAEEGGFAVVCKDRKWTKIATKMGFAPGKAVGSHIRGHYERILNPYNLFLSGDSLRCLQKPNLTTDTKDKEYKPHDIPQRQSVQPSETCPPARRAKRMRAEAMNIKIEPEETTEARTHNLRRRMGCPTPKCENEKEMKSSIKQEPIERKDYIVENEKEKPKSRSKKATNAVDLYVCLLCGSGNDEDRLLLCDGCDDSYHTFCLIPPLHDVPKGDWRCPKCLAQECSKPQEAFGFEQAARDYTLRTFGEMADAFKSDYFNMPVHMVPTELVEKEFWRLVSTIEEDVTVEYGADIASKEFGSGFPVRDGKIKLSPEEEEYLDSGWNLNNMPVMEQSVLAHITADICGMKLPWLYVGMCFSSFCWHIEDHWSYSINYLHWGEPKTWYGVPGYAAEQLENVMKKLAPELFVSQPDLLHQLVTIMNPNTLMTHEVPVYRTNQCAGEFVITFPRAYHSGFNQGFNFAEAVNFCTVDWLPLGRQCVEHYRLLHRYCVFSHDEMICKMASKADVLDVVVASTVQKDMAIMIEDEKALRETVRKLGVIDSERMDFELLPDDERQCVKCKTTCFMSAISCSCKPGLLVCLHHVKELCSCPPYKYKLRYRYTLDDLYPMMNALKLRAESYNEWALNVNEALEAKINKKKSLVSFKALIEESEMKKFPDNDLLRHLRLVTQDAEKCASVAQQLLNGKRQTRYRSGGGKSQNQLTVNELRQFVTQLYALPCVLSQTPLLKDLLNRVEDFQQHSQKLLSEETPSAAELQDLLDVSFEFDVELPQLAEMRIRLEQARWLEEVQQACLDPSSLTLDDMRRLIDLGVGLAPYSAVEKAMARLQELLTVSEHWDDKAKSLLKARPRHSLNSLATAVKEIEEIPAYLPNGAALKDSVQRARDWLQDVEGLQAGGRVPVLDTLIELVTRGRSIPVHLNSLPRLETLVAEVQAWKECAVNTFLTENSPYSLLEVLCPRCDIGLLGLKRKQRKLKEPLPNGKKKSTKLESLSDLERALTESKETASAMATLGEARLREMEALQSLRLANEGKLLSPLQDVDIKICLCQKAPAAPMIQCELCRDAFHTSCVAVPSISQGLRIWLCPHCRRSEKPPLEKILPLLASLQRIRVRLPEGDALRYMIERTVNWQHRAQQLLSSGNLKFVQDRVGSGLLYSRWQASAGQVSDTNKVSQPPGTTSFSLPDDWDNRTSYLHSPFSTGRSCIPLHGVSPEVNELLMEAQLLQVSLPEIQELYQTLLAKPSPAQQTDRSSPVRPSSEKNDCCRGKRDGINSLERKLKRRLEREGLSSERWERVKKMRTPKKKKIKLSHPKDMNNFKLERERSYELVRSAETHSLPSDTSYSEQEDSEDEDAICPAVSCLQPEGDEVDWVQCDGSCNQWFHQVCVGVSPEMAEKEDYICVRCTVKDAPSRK

N[C@@H](Cc1ccc(O)c(I)c1)C(=O)O
inactive: Potency [1] | Potency [2] | outcome [3] | Potency [4] | Potency [5] | Potency [6] | Potency [7] | activity, negative = inhibition [8] -7.59%

O=C(O)CCC/C=C\C[C@@H]1[C@@H](/C=C/[C@H](O)C2Cc3ccccc3C2)[C@@H](F)C[C@@H]1O
inactive: Potency [1] | Potency [2] | outcome [3] | Potency [4] | Potency [5] | Potency [6] | Potency [7] | activity, negative = inhibition [8] -5.83%

C=C1C[C@@]23CC[C@H]4[C@@](C)(CCC[C@@]4(C)C(=O)OC4OC(CO)C(O)C(O)C4O)[C@@H]2CC[C@]1(OC1OC(CO)C(O)C(O)C1OC1OC(CO)C(O)C(O)C1O)C3 (some centres not stated)
inactive: Potency [1] | Potency [2] | outcome [3] | Potency [4] | Potency [5] | Potency [6] | Potency [7] | activity, negative = inhibition [8] -7.5%

OC[C@H]1O[C@@H](n2cnc3cncnc32)[C@H](O)[C@@H]1O
inactive: Potency [1] | Potency [2] | outcome [3] | Potency [4] | Potency [5] | Potency [7] | activity, negative = inhibition [8] -2.2%
active: Potency [6] 3.16 µM

CC(=O)[C@H]1CCC2C3CC=C4C[C@@H](OS(=O)(=O)O)CC[C@]4(C)C3CC[C@@]21C (some centres not stated)
inactive: Potency [1] | Potency [2] | outcome [3] | Potency [4] | Potency [5] | Potency [6] | Potency [7] | activity, negative = inhibition [8] 0.452%

COc1cc(C(O)CO)ccc1O (configuration not stated)
inactive: Potency [1] | Potency [2] | outcome [3] | Potency [4] | Potency [5] | Potency [6] | Potency [7] | activity, negative = inhibition [8] -5.15%

CCCCCCCCCC[Si](C)(C)CCC(=O)NC(Cc1ccc(C)cc1)c1ccccc1 (configuration not stated)
inactive: Potency [1] | Potency [2] | outcome [3] | Potency [4] | Potency [5] | Potency [6] | Potency [7] | activity, negative = inhibition [8] -3.59%

CC(C)[C@@H]1CC[C@@H](C)C[C@@H]1P(=O)(c1ccccc1)c1ccccc1
inactive: Potency [1] | Potency [2] | outcome [3] | Potency [4] | Potency [5] | Potency [6] | Potency [7] | activity, negative = inhibition [8] -4.33%

N[C@H](C(=O)O)[C@H](O)C(=O)O
inactive: Potency [1] | Potency [2] | outcome [3] | Potency [4] | Potency [5] | Potency [6] | Potency [9] | activity, negative = inhibition [8] -0.47%

O=c1[nH]c2ccccc2c2ccccc12
inactive: Potency [1] | Potency [2] | outcome [3] | Potency [4] | Potency [5] | Potency [9]
active: Potency [7] 26.7 µM

NC1(C(=O)O)CC1
inactive: Potency [1] | Potency [2] | outcome [3] | Potency [4] | Potency [5] | Potency [6] | activity, negative = inhibition [8] -7.89%

CSc1nc(N)c2ncn([C@@H]3O[C@H](COP(=O)(O)OP(=O)(O)O)C(O)[C@H]3O)c2n1 (some centres not stated)
inactive: Potency [1] | Potency [2] | outcome [3] | Potency [4] | Potency [5] | Potency [7]

Clc1nccc2c1ccc1ccccc12
inactive: Potency [1] | Potency [2] | outcome [3] | Potency [4] | Potency [5] | activity, negative = inhibition [8] 2.06%
active: Potency [6] 50.1 µM

CCN(CC)CCCCCCCCOC(=O)c1cc(OC)c(OC)c(OC)c1
inactive: Potency [1] | Potency [2] | outcome [3] | Potency [4] | Potency [5] | Potency [7] | Potency [9] | activity, negative = inhibition [8] -10.5%
